Test results reported in ChEMBL document CHEMBL3988442, “University of Dundee, Small-Polar-MMV Screening Library” (2021).
The whole screen tested about 48,000 compounds, of which about 13,000 (27%) showed an effect of 50% or more. This is one part of the list.

test system: Wolbachia pipientis; experiment: Anti-Wolbachia Cell-Based Screen; assay type: functional; parameters: scale not given: in the data most compounds retested in dose-response had high values; conditions: 5 µM

Row | SMILES | Percent Effect
1 | CNC(=O)C1(c2cnccn2)CCCN1C(=O)c1ccc(F)cc1 (stereo unspecified) | 95.13%
2 | Cc1ncc(CNC(=O)CCc2ccccc2F)c(C2CCCN2C)n1 (stereo unspecified) | 94.99%
3 | CC1=Nc2c(c(O)nn2C(C)C)C(c2cccnc2)S1 (stereo unspecified) | 138.8%
4 | COCCN1C[C@@H](C)[C@@]2(COCCN(C(=O)c3cccc(C)n3)C2)C1.O=C(O)C(F)(F)F.O=C(O)C(F)(F)F | -4.007%
5 | Cc1nc(NC(=O)C(C)S(C)(=O)=O)sc1Cc1ccccc1F (stereo unspecified) | -3.086%
6 | CCCNC(=O)CNc1cc(C#N)ccc1OCC | -1.533%
7 | Cc1cccc(NC(=O)N2CCC3(CC(=O)N(c4ccsc4)C3)C2)c1 (stereo unspecified) | 111.9%
8 | Cc1cnn(C2CCCN(C(=O)c3cc(-c4cccs4)n[nH]3)C2)c1 (stereo unspecified) | -22.99%
9 | N#Cc1ccc(F)c(CN2CCCC2Cn2cccn2)c1 (stereo unspecified) | -3.171%
10 | COCCN1C[C@@H]2CN(S(=O)(=O)c3cccs3)C[C@@H]2C1=O | -21.25%
11 | Cc1cccc(-c2nnc(C(C)N3CCn4c(C)nnc4C3)o2)c1 (stereo unspecified) | 3.143%
12 | CCC(CNC(=O)OC)(OC)c1ccccc1 (stereo unspecified) | 1.829%
13 | Cc1nn(C)c(C)c1C(C)NC(=O)Nc1cccnc1N1CCCC1 (stereo unspecified) | 8.996%
14 | COc1ccccc1CC(=O)NS(C)(=O)=O | -0.264%
15 | COc1nc2c(cc1C(=O)N1C[C@@H](N)C[C@H]1C(=O)NC(C)C)CCC2 | 2.559%
16 | Cc1noc(C)c1C(=O)N(C)C(C)c1ccc(S(C)(=O)=O)cc1 (stereo unspecified) | -13.22%

Row | SMILES | Percent Effect
17 | CN1CCCn2c(nc(CNS(=O)(=O)C3CC3)cc2=O)C1.O=C(O)C(F)(F)F | -4.96%
18 | COc1ccc(OCCN(C)Cc2nc3c(cnn3C)c(=O)[nH]2)cc1 | 98.39%
19 | Cc1cccc(OCC(=O)N(Cc2ccncc2)C2CC2)c1 | -0.008091%
20 | Cc1ncsc1-c1nnc(C2CCN(Cc3ccccc3F)CC2)o1 | 106.9%
21 | COCC(=O)N1CC[C@@H](N2CCOCC2)[C@@H]1Cc1ccccc1 | -5.655%
22 | Cc1ocnc1C(=O)N1CCN(CCOc2ccccc2)CC1 | 109.9%
23 | CCc1nc(CN(CC(N)=O)C(C)C)cs1 | -5.873%
24 | O=C(O)c1ccc(Cc2cccc(F)c2)nc1 | 176.5%
25 | CN(C)C(CNS(=O)(=O)c1ccc(F)cc1F)c1cccn1C (stereo unspecified) | -13.11%
26 | Cc1cnccc1Cn1ccnc1C1CCOC1 (stereo unspecified) | -17.66%
27 | Cc1noc(C)c1CN1CCc2ncnc(-c3ccccc3)c2CC1.O=C(O)C(F)(F)F | 91.91%
28 | CC(=O)c1ccc(OCC(=O)NC(C)CCc2ccco2)cc1 (stereo unspecified) | -8.021%
29 | NC(=O)NC(=O)Cn1ccc2sccc2c1=O | -7.139%
30 | Cc1cc(N2CCN(C(=O)c3cc(Cl)c[nH]3)CC2)nc(C(C)C)n1 | -12.01%
31 | CCC(C)(NCc1nc(C)c(C)o1)c1nccs1 (stereo unspecified) | -14.02%
